{"source": "PubChem BioAssay AID1159580", "about": "(chemical genetic matrix, 2015)", "assay": "chemical genetic growth profiling, strain panel (AID 1159580);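 note: tested at 20 µM; growth read once vehicle control cultures reached saturation at 30 °C; 1 = growth at the plate median or of vehicle wells; lower values mean less growth of the strain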", "conditions": "S. cerevisiae deletion strains, growth OD", "note": "The campaign covered roughly 5,500 compounds. About 2,000 (36%) were called active. Inconclusive results (about 18%) are left out. The list shows a part of the results. Values without a mark were called inactive. Cut-off read from the data, not from the text of the source: active = normalized growth mostly below about 0.91 (no sharp cut-off); inconclusive = no clear call, values can overlap the other calls; inactive = mostly above about 0.92."}
{"smiles": "N#Cc1cc(I)c(C#N)c(I)c1", "values": [{"measurement": "normalized growth", "setting": "locus YAL013W, strain DEP1, active compounds read low", "result": "0.765 (active)"}, {"measurement": "normalized growth", "setting": "locus YBR229C, strain ROT2, active compounds read low", "result": "0.771 (active)"}, {"measurement": "normalized growth", "setting": "locus YDL101C, strain DUN1, active compounds read low", "result": "0.72 (active)"}, {"measurement": "normalized growth", "setting": "locus YDL134C, strain PPH21, active compounds read low", "result": 0.978}, {"measurement": "normalized growth", "setting": "locus YDR150W, strain NUM1, active compounds read low", "result": "0.782 (active)"}, {"measurement": "normalized growth", "setting": "locus YEL061C, strain CIN8, active compounds read low", "result": 0.981}, {"measurement": "normalized growth", "setting": "locus YGR078C, strain PAC10, active compounds read low", "result": "0.693 (active)"}, {"measurement": "normalized growth", "setting": "locus YHR030C, strain SLT2, active compounds read low", "result": 0.988}, {"measurement": "normalized growth", "setting": "locus YHR087W, strain rtc3, active compounds read low", "result": "0.737 (active)"}, {"measurement": "normalized growth", "setting": "locus YJR043C, strain POL32, active compounds read low", "result": "0.777 (active)"}, {"measurement": "normalized growth", "setting": "locus YJR075W, strain HOC1, active compounds read low", "result": "0.693 (active)"}, {"measurement": "normalized growth", "setting": "locus YKL190W, strain CNB1, active compounds read low", "result": 0.973}, {"measurement": "normalized growth", "setting": "locus YLR039C, strain RIC1, active compounds read low", "result": 0.905}, {"measurement": "normalized growth", "setting": "locus YLR058C, strain SHM2 (second series), active compounds read low", "result": "0.733 (active)"}, {"measurement": "normalized growth", "setting": "locus YLR085C, strain ARP6, active compounds read low", "result": 0.949}, {"measurement": "normalized growth", "setting": "locus YLR262C, strain YPT6, active compounds read low", "result": 0.94}, {"measurement": "normalized growth", "setting": "locus YML094W, strain GIM5, active compounds read low", "result": 0.98}, {"measurement": "normalized growth", "setting": "locus YMR219W, strain ESC1, active compounds read low", "result": "0.786 (active)"}, {"measurement": "normalized growth", "setting": "locus YMR263W, strain SAP30, active compounds read low", "result": "0.775 (active)"}, {"measurement": "normalized growth", "setting": "locus YMR307W, strain GAS1, active compounds read low", "result": 0.961}, {"measurement": "normalized growth", "setting": "locus YNL153C, strain GIM3, active compounds read low", "result": "0.746 (active)"}, {"measurement": "normalized growth", "setting": "locus YNL298W, strain CLA4 (second series), active compounds read low", "result": 0.937}, {"measurement": "normalized growth", "setting": "locus YNL322C, strain KRE1, active compounds read low", "result": "0.75 (active)"}, {"measurement": "normalized growth", "setting": "locus YNR030W, strain Alg12, active compounds read low", "result": 0.949}, {"measurement": "normalized growth", "setting": "locus YPL055C, strain LGE1, active compounds read low", "result": "0.643 (active)"}, {"measurement": "normalized growth", "setting": "locus YPL241C, strain CIN2, active compounds read low", "result": 0.979}, {"measurement": "normalized growth", "setting": "locus YPR135W, strain CTF4, active compounds read low", "result": 1.01}]}
{"smiles": "CC(=CC1CCC(C)C2CCC(C)=C12)C(=O)O", "note": "(configuration not stated)", "values": [{"measurement": "normalized growth", "setting": "locus YAL021C, strain ccr4, active compounds read low", "result": 0.948}, {"measurement": "normalized growth", "setting": "locus YAL026C, strain drs2, active compounds read low", "result": "0.904 (active)"}, {"measurement": "normalized growth", "setting": "locus YAL030W, strain snc1, active compounds read low", "result": 0.93}, {"measurement": "normalized growth", "setting": "locus YBL061C, strain skt5, active compounds read low", "result": 0.931}, {"measurement": "normalized growth", "setting": "locus YBR009C, strain hhf1, active compounds read low", "result": 0.958}, {"measurement": "normalized growth", "setting": "locus YBR023C, strain chs3, active compounds read low", "result": 0.929}, {"measurement": "normalized growth", "setting": "locus YBR171W, strain sec66, active compounds read low", "result": "0.876 (active)"}, {"measurement": "normalized growth", "setting": "locus YBR231C, strain swc5, active compounds read low", "result": 0.923}, {"measurement": "normalized growth", "setting": "locus YBR279W, strain paf1, active compounds read low", "result": 0.95}, {"measurement": "normalized growth", "setting": "locus YCL011C, strain gbp2, active compounds read low", "result": 0.986}, {"measurement": "normalized growth", "setting": "locus YCL016C, strain dcc1, active compounds read low", "result": 0.927}, {"measurement": "normalized growth", "setting": "locus YCL069W, strain vba3, active compounds read low", "result": 0.956}, {"measurement": "normalized growth", "setting": "locus YCR088W, strain abp1, active compounds read low", "result": 0.938}, {"measurement": "normalized growth", "setting": "locus YDL005C, strain med2, active compounds read low", "result": 0.953}, {"measurement": "normalized growth", "setting": "locus YDL040C, strain nat1, active compounds read low", "result": 0.935}, {"measurement": "normalized growth", "setting": "locus YDR001C, strain nth1, active compounds read low", "result": 0.943}, {"measurement": "normalized growth", "setting": "locus YDR069C, strain doa4, active compounds read low", "result": 0.931}, {"measurement": "normalized growth", "setting": "locus YDR137W, strain rgp1, active compounds read low", "result": "0.573 (active)"}, {"measurement": "normalized growth", "setting": "locus YDR159W, strain sac3, active compounds read low", "result": 0.888}, {"measurement": "normalized growth", "setting": "locus YDR195W, strain ref2", "result": 1.12}, {"measurement": "normalized growth", "setting": "locus YDR297W, strain sur2, active compounds read low", "result": 0.943}, {"measurement": "normalized growth", "setting": "locus YDR334W, strain swr1, active compounds read low", "result": 0.927}, {"measurement": "normalized growth", "setting": "locus YDR335W, strain msn5, active compounds read low", "result": 0.944}, {"measurement": "normalized growth", "setting": "locus YDR392W, strain spt3, active compounds read low", "result": "0.373 (active)"}, {"measurement": "normalized growth", "setting": "locus YEL003W, strain gim4, active compounds read low", "result": 0.958}, {"measurement": "normalized growth", "setting": "locus YEL037C, strain rad23, active compounds read low", "result": 0.942}, {"measurement": "normalized growth", "setting": "locus YEL061C, strain CIN8 (second series), active compounds read low", "result": 0.947}, {"measurement": "normalized growth", "setting": "locus YER015W, strain faa2, active compounds read low", "result": 0.971}, {"measurement": "normalized growth", "setting": "locus YER016W, strain bim1, active compounds read low", "result": 0.936}, {"measurement": "normalized growth", "setting": "locus YER111C, strain swi4, active compounds read low", "result": 0.923}, {"measurement": "normalized growth", "setting": "locus YER155C, strain BEM2 (second series), active compounds read low", "result": 0.873}, {"measurement": "normalized growth", "setting": "locus YFR010W, strain ubp6, active compounds read low", "result": 0.965}, {"measurement": "normalized growth", "setting": "locus YGL167C, strain pmr1, active compounds read low", "result": "0.892 (active)"}, {"measurement": "normalized growth", "setting": "locus YGL173C, strain kem1, active compounds read low", "result": "0.891 (active)"}, {"measurement": "normalized growth", "setting": "locus YGL227W, strain vid30, active compounds read low", "result": 0.952}, {"measurement": "normalized growth", "setting": "locus YGL240W, strain doc1, active compounds read low", "result": 0.941}, {"measurement": "normalized growth", "setting": "locus YGL253W, strain hxk2, active compounds read low", "result": 0.937}, {"measurement": "normalized growth", "setting": "locus YHR013C, strain ard1, active compounds read low", "result": 0.954}, {"measurement": "normalized growth", "setting": "locus YHR027C, strain rpn1, active compounds read low", "result": 0.956}, {"measurement": "normalized growth", "setting": "locus YHR142W, strain chs7, active compounds read low", "result": 0.901}, {"measurement": "normalized growth", "setting": "locus YJL092W, strain hpr5, active compounds read low", "result": 0.93}, {"measurement": "normalized growth", "setting": "locus YJL095W, strain BCK1 (second series), active compounds read low", "result": 0.927}, {"measurement": "normalized growth", "setting": "locus YJL115W, strain asf1, active compounds read low", "result": 0.965}, {"measurement": "normalized growth", "setting": "locus YJL129C, strain trk1, active compounds read low", "result": "0.799 (active)"}, {"measurement": "normalized growth", "setting": "locus YJL154C, strain vps35, active compounds read low", "result": 0.934}, {"measurement": "normalized growth", "setting": "locus YJL164C, strain tpk1, active compounds read low", "result": 0.923}, {"measurement": "normalized growth", "setting": "locus YJL166W, strain qcr8, active compounds read low", "result": 0.917}, {"measurement": "normalized growth", "setting": "locus YKL160W, strain elf1, active compounds read low", "result": 0.939}, {"measurement": "normalized growth", "setting": "locus YKR026C, strain gcn3, active compounds read low", "result": 0.939}, {"measurement": "normalized growth", "setting": "locus YKR091W, strain srl3, active compounds read low", "result": "0.93 (active)"}, {"measurement": "normalized growth", "setting": "locus YLL001W, strain dnm1, active compounds read low", "result": 0.966}, {"measurement": "normalized growth", "setting": "locus YLL026W, active compounds read low", "result": 0.946}, {"measurement": "normalized growth", "setting": "locus YLL041C, strain sdh2, active compounds read low", "result": 0.955}, {"measurement": "normalized growth", "setting": "locus YLR027C, strain aat2, active compounds read low", "result": 0.953}, {"measurement": "normalized growth", "setting": "locus YLR221C, strain rsa3, active compounds read low", "result": 0.943}, {"measurement": "normalized growth", "setting": "locus YLR258W, strain gsy2, active compounds read low", "result": 0.941}, {"measurement": "normalized growth", "setting": "locus YLR262C, strain YPT6 (second series), active compounds read low", "result": "0.591 (active)"}, {"measurement": "normalized growth", "setting": "locus YLR320W, strain mms22, active compounds read low", "result": "0.779 (active)"}, {"measurement": "normalized growth", "setting": "locus YLR342W, strain FKS1, active compounds read low", "result": "0.887 (active)"}, {"measurement": "normalized growth", "setting": "locus YLR357W, strain rsc2, active compounds read low", "result": 1.01}, {"measurement": "normalized growth", "setting": "locus YLR370C, strain arc18, active compounds read low", "result": "0.906 (active)"}, {"measurement": "normalized growth", "setting": "locus YLR384C, strain iki3, active compounds read low", "result": 0.926}, {"measurement": "normalized growth", "setting": "locus YML120C, strain ndi1, active compounds read low", "result": 0.968}, {"measurement": "normalized growth", "setting": "locus YMR058W, strain fet3, active compounds read low", "result": 0.937}, {"measurement": "normalized growth", "setting": "locus YMR125W, strain sto1, active compounds read low", "result": 0.937}, {"measurement": "normalized growth", "setting": "locus YMR129W, active compounds read low", "result": 0.928}, {"measurement": "normalized growth", "setting": "locus YMR205C, strain PFK2, active compounds read low", "result": "0.859 (active)"}, {"measurement": "normalized growth", "setting": "locus YMR231W, strain pep5, active compounds read low", "result": "0.898 (active)"}, {"measurement": "normalized growth", "setting": "locus YNL071W, strain lat1, active compounds read low", "result": "0.875 (active)"}, {"measurement": "normalized growth", "setting": "locus YNL209W, strain ssb2, active compounds read low", "result": 0.978}, {"measurement": "normalized growth", "setting": "locus YNL248C, strain rpa49, active compounds read low", "result": 0.972}, {"measurement": "normalized growth", "setting": "locus YNL322C, strain KRE1 (second series), active compounds read low", "result": 0.94}, {"measurement": "normalized growth", "setting": "locus YNR049C, strain mso1, active compounds read low", "result": 0.941}, {"measurement": "normalized growth", "setting": "locus YOR001W, strain rrp6, active compounds read low", "result": 0.942}, {"measurement": "normalized growth", "setting": "locus YOR070C, strain gyp1, active compounds read low", "result": 0.943}, {"measurement": "normalized growth", "setting": "locus YOR080W, strain dia2, active compounds read low", "result": 0.961}, {"measurement": "normalized growth", "setting": "locus YOR083W, strain WHI5, active compounds read low", "result": 0.933}, {"measurement": "normalized growth", "setting": "locus YOR106W, strain vam3, active compounds read low", "result": 0.914}, {"measurement": "normalized growth", "setting": "locus YOR265W, strain rbl2, active compounds read low", "result": 0.956}, {"measurement": "normalized growth", "setting": "locus YOR270C, strain vph1, active compounds read low", "result": "0.727 (active)"}, {"measurement": "normalized growth", "setting": "locus YOR290C, strain snf2, active compounds read low", "result": 0.918}, {"measurement": "normalized growth", "setting": "locus YPL051W, strain arl3, active compounds read low", "result": "0.907 (active)"}, {"measurement": "normalized growth", "setting": "locus YPL078C, strain atp4, active compounds read low", "result": 0.946}, {"measurement": "normalized growth", "setting": "locus YPL106C, strain sse1, active compounds read low", "result": 1.04}, {"measurement": "normalized growth", "setting": "locus YPL240C, strain hsp82, active compounds read low", "result": "0.925 (active)"}]}
